Assay results reported in PubChem BioAssay (Tox21).
Results filed as inconclusive are left out. A number with no mark means an inactive call. Calls of active or inactive are those of the source. The call rests on the fitted dose curve; in most records, active means well fitted cell-killing curve with a large enough effect in the repeat runs; inconclusive means weak or mixed curves; inactive means no such curve, though single readings can be large or run the other way.

Assay: qHTS assay to identify small molecule agonists of the peroxisome proliferator-activated receptor delta (PPARd) signaling pathway - cell viability counter screen (AID 743211); further: nearly all actives have a fitted effect of over 55% in size
Settings: PPARd-bla HEK293H viability, CellTiter-Glo luminescence, 17 h; series mostly up to 62.6 µM; activity change, negative = cytotoxicity: at the top concentration
Source text: U.S. Tox21 Program National Center for Advancing Translational Sciences [NCATS] NIH Chemical Genomics Center [NCGC] U.S. Environmental Protection Agency [EPA] National Institutes of Environmental Health Sciences [NIEHS] National Toxicology Program [NTP] U.S. Food and Drug Administration [FDA] Tox21 Assay Overview: The peroxisome proliferator-activated receptors (PPARs) are lipid-activated transcription factors of the nuclear receptor superfamily with three distinct subtypes namely PPAR alpha, PPAR delta (PPARd) and PPAR gamma. All these subtypes heterodimerizes with Retinoid X receptor (RXR) and have different physiological functions. […] To identify the compounds that activate PPAR-delta signaling, GeneBLAzer PPAR delta UAS-bla HEK293H cell line (Invitrogen, Carlsbad, CA, USA) containing a beta-lactamase reporter gene under the control of an Upstream Activator Sequence (UAS) was used to screen the Tox21 compound library. The cytotoxicity of the Tox21 compound library against the PPARd-bla cell line was tested in parallel by measuring the cell viability using CellTiter-Glo assay (Promega, Madison, WI) in the same wells.
Tox21 Assay Protocol Summary: PPARd-bla cells were dispensed at 3000 cells/6uL/well in 1536-well black wall/clear bottom plates using a Multidrop Combi (Thermo Fisher Scientific, Waltham, MA) dispenser. After the assay plates were incubated at 37 C and 5% CO2 for 5 h, 23 nL of compounds dissolved in DMSO, positive controls or DMSO only was transferred to the assay plate by a Pintool station (Kalypsys, San Diego, CA). The assay plates were incubated at 37C for 17 h. After 1 uL of LiveBLAzerTM B/G FRET substrate was added using a Bioraptr Flying Reagent Dispenser (FRD) workstation (Beckman Coulter, Indianapolis, IN, USA), the plates were incubated at room temperature for 2 h, and fluorescence intensity was measured by an Envision plate reader (PerkinElmer, Shelton, CT). For cell viability readout that measures cytotoxicity, 3 ul/well of CellTiter-Glo reagent was added into the assay plates using a Bioraptr FRD. After 30 min incubation at room temperature, the luminescence intensity in the plates was measured using a ViewLux plate reader (PerkinElmer).
On the % scale 0 is the no-effect control and ±100 the full control effect; potency means the concentration at half of the fitted maximal effect.

Which “activity change, negative = cytotoxicity” value does the source give for `Nc1c(CC(=O)O)cccc1C(=O)c1ccc(Br)cc1` here?
Its value is -26.7%.

Which “activity change, negative = cytotoxicity” value does the source give for `c1cc(CCCc2ccncc2)ccn1` here?
The value was -11.9%.

Which “activity change, negative = cytotoxicity” value does the source give for `CCCCCCCN` here?
The value was -16.7% [at 81.1 µM].

Which “activity change, negative = cytotoxicity” value does the source give for `Cc1[nH]c(C)c(Cl)c(=O)c1Cl` here?
The value was 8.57% [at 29.1 µM].

Which “activity change, negative = cytotoxicity” value does the source give for `CCC(C)O` (stereo not given) here?
Its value is -0.996% [at 81.1 µM].

For `O=C(O)c1ccc(-n2nc(-c3ccccc3O)nc2-c2ccccc2O)cc1`, which “activity change, negative = cytotoxicity” value is on record?
The value was -16.7%.

For `CC1(c2ccccc2)OC(C(=O)O)=CC1=O` (stereo not given), which “activity change, negative = cytotoxicity” value is on record?
Its value is -19.6%.

Which “activity change, negative = cytotoxicity” value does the source give for `CCOc1ccc(N=Nc2ccc(/C=C/c3ccc(N=Nc4ccc(OCC)cc4)cc3S(=O)(=O)O)c(S(=O)(=O)O)c2)cc1` here?
The value was -0.524%.

For `CC[N+](C)(CC)CCOC(=O)C(O)(c1ccccc1)C1CCCCC1` (stereo not given), which “activity change, negative = cytotoxicity” value is on record?
The value was 0.998%.

Which “activity change, negative = cytotoxicity” value does the source give for `COc1cc2nc(Cl)nc(N)c2cc1OC` here?
The value was -0.0659%.

For `CCOc1ccc(O)cc1`, which “activity change, negative = cytotoxicity” value is on record?
The value was 11.3%.

With `Nc1ccc(N)c2c1C(=O)c1ccccc1C2=O` as the molecule, how does the “activity change, negative = cytotoxicity” value read?
The value was -19.7%.

With `Clc1ccc2c(c1)CCc1cccnc1C2=C1CCNCC1` as the molecule, how does the Potency read?
Its Potency is 26.6 µM (active).

Which “activity change, negative = cytotoxicity” value does the source give for `OC(CN1CCC(Cc2ccc(F)cc2)CC1)c1ccc(Cl)cc1` (stereo not given) here?
Its value is -11%.

For `C=CCOC(=O)CCC1CCCCC1`, which “activity change, negative = cytotoxicity” value is on record?
The value was 2.91%.

For `CCCCCCc1ccc(-c2ccc(C#N)cc2)cc1`, which “activity change, negative = cytotoxicity” value is on record?
Its value is 3%.

With `O=C(OCCc1ccccc1)c1ccccc1` as the molecule, how does the “activity change, negative = cytotoxicity” value read?
Its value is 7.63%.

For `O=C(O)c1ccco1`, which “activity change, negative = cytotoxicity” value is on record?
Its value is 9.81%.

For `CCN(CC)CCNc1ccc(CNC=O)c2sc3ccc(OC)cc3c(=O)c12`, which Potency is on record?
Its Potency is 30.9 µM (active).

Which “activity change, negative = cytotoxicity” value does the source give for `CCOC(=O)Cc1cccc2ccccc12` here?
The value was 8.84%.

For `CCC(CC)Nc1ccc(C)c(C)c1`, which “activity change, negative = cytotoxicity” value is on record?
The value was 3.97%.

For `C[C@@H]1C[C@H]2[C@@H]3CCC4=CC(=O)C=C[C@]4(C)[C@@]3(F)[C@@H](O)C[C@]2(C)[C@@]1(O)C(=O)COC(=O)c1ccncc1`, which “activity change, negative = cytotoxicity” value is on record?
The value was -9.71%.

With `C/C=C/C(=O)CC` as the molecule, how does the activity change, negative = cytotoxicity read?
The activity change, negative = cytotoxicity was 2.34% [at 13.2 µM].

Which “activity change, negative = cytotoxicity” value does the source give for `CC(=O)[O][Al]` here?
The value was 7.23% [at 81.1 µM].

For `CCCCc1ncc(/C=C(\Cc2cccs2)C(=O)O)n1Cc1ccc(C(=O)O)cc1`, which “activity change, negative = cytotoxicity” value is on record?
The value was -15.5%.

Which “activity change, negative = cytotoxicity” value does the source give for `CCCCCCCCCCCCN1CCCCCC1=O` here?
Its value is -18.4%.

For `CCCCOC(=O)CCCCCCCC(=O)OCCCC`, which “activity change, negative = cytotoxicity” value is on record?
Its value is 6.2%.

For `CC1=CC=C(C(C)C)CC1`, which “activity change, negative = cytotoxicity” value is on record?
Its value is -0.933%.

Which “activity change, negative = cytotoxicity” value does the source give for `CC(C)Cc1ccc(C(C)C(=O)OCc2ccccn2)cc1` (stereo not given) here?
The value was 8.82%.

With `O=C(NCCO[N+](=O)[O-])c1cccnc1` as the molecule, how does the “activity change, negative = cytotoxicity” value read?
The value was 4.57%.

With `CCCCc1nc2cccnc2n1Cc1ccc(-c2ccccc2-c2nnn[nH]2)cc1` as the molecule, how does the “activity change, negative = cytotoxicity” value read?
The value was -15.4%.

Which Potency does the source give for `CNCCCCOc1ccccc1Cc1ccccc1` here?
The Potency was 26.6 µM (active).

With `CN(C)c1ccc(CCO)cc1` as the molecule, how does the “activity change, negative = cytotoxicity” value read?
The value was -0.863%.

Which “activity change, negative = cytotoxicity” value does the source give for `CCCCC(CC)COC(=O)CCCCCCCCC(=O)OCC(CC)CCCC` (stereo not given) here?
Its value is -0.515%.

With `CCN(CC)CCOC(=O)C(Cc1cccc2ccccc12)CC1CCCO1` (stereo not given) as the molecule, how does the “activity change, negative = cytotoxicity” value read?
The value was -4.75%.

With `CCCCCCCCCCCc1ccccc1` as the molecule, how does the “activity change, negative = cytotoxicity” value read?
Its value is -9.2%.

With `O=C(NCC1CN(c2ccc(N3CCOCC3=O)cc2)C(=O)O1)c1ccc(Cl)s1` (stereo not given) as the molecule, how does the “activity change, negative = cytotoxicity” value read?
Its value is -13.8%.

With `C[N+]1(C)CCC(OC(=O)C(O)(c2ccccc2)C2CCCC2)C1` (stereo not given) as the molecule, how does the “activity change, negative = cytotoxicity” value read?
Its value is 5.94%.

For `O=S(=O)(Oc1ccc(Cl)cc1)c1ccccc1`, which “activity change, negative = cytotoxicity” value is on record?
The value was 13.3%.

With `C#CCN(C)CCCOc1ccc(Cl)cc1Cl` as the molecule, how does the “activity change, negative = cytotoxicity” value read?
Its value is -11%.
